Screening data deposited in PubChem BioAssay by National Center for Advancing Translational Sciences (NCATS).
DT40 TDP1 CPT: growth inhibition of DT40 Tdp1-/-;hTDP1 cells with camptothecin (screen for TDP1 inhibitors). chicken DT40 Tdp1-/-;hTDP1 cells + 20 nM CPT, ATP luminescence, 48 h. Potency, µM (series often up to 46.2 µM), without a hit: at the highest dose activity change, negative = growth inhibition, hits mostly inhibitors. hit rate 12% among 420,000. AID 686979; further: potency means the concentration at half of the fitted maximal effect; nearly all actives have a fitted effect of over 55% in size
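Cell growth measured by CellTiter-Glo luminescence after a minimum 48 h, 37 C compound exposure with 20 nM CPT in Tdp1-knockout DT40 cells stably expressing hTDP1, seeded 400/well; qHTS titration format.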
HT1080 IDH1KD tx: toxicity to HT-1080 IDH1 knockdown cells (counter line); HT-1080 IDH1 knockdown viability, ATP luminescence, 48 h; Potency, µM (top dose mostly 46.1 µM), for the others: at the top dose activity, negative = toxicity, actives largely listed as cytotoxic; hit rate 2% among 360,000; AID 686971;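 further: potency means the concentration at half of the fitted maximal effect; 0% = DMSO wells and -100% = cell-free medium wells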
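% activity derives from luminescence (CellTiter-Glo), normalised to DMSO and no-cell wells. HT-1080-IDH1KD cells, 750/well, had 48 h compound exposure at 37 °C.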
HT1080-NT tox: kills 2HG-producing HT-1080-NT fibrosarcoma cells. HT-1080-NT fibrosarcoma viability, CellTiter-Glo ATP luminescence, 48 h. Potency, µM (highest dose often 46.1 µM), for the others: at the top dose activity, negative = less viability, usual class: cytotoxic. hit rate 1.6% among 360,000. AID 686970;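 further: NT is the 2HG producing partner of a matched IDH1 knockdown line; potency means the concentration at half of the fitted maximal effect; 0% = DMSO-treated cells and -100% = media-only wells without cells; nearly all actives have a fitted effect of over 55% in size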
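Viability by CellTiter-Glo luminescence after 48 h compound exposure at 37C of HT-1080-NT cells (750/well, RPMI, 5% FBS). % activity scaled between DMSO wells and medium-only wells, then curve-fitted and categorized by curve class.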
TDP1 cell noCPT: qHTS for Inhibitors of human tyrosyl-DNA phosphodiesterase 1 (TDP1): qHTS in cells in absence of CPT; DT40 Tdp1-/- hTDP1 cells, no CPT, ATP luminescence, 48 h; AID 686978, 2013; hit rate 15% among 420,000; Potency, µM (series often up to 46.2 µM), for inactives: top-dose activity change, negative = growth inhibition, usual class: inhibitors; further: potency means the concentration at half of the fitted maximal effect; nearly all actives have a fitted effect of over 55% in size
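Camptothecin absent (DMSO only). Human TDP1-complemented DT40 knockout cells, 400 cells/well, 37 °C for minimum 48 hr; ATP measured via CellTiter-Glo, 30 min dark incubation, luminescence.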
ELG1 repair inh: inhibitors of ELG1-dependent DNA repair in HEK293T cells; HEK293T ELG1-luciferase reporter, luminescence, 16 h; DNA damage induced by 5-fluorouridine; Potency, µM (top dose mostly 46.1 µM), for the others: top-dose activity change, negative = inhibition, most hits filed as inhibitors; hit rate 2.3% among 330,000; AID 504467; further: potency means the concentration at half of the fitted maximal effect; nearly all actives have a fitted effect of over 55% in size
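Reporter activity after DNA damage by 5-fluorouridine is monitored. Compound-treated cells incubate 16 hr at 37 °C, then ONE-Glo is added for 30 min before luminescence reading.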
IL1B secr inh: inflammasome signaling inhibition, IL-1 beta readout | THP-1 LPS/ATP IL-1B secretion, AlphaLISA, 16 h; active compounds read low | activity change, % at 57.5 µM | hit rate 4.7% among 360,000 | AID 743279; in the data active means activity change below about -50%; inconclusive means mostly about -30% to -49%
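Secreted IL-1B measured by AlphaLISA bead assay after 16 h compound exposure of THP-1 cells; compounds (final up to 57.5 uM) added 1 h before LPS (250 ng/mL) and ATP (1.25 mM) stimulation; lower signal means less secretion.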
Starred values were filed as active, the others as inactive; ? = inconclusive; nt = no result shown; [ ] = another dose, or the depositor's remark. Most compounds without a hit are left out; they make up all but 19% or so of the library. Unless noted, the call rests on the fitted dose curve; in most records, active means well fitted curve in the direction sought with a large enough effect; inconclusive means small, poorly fitted or top-dose-only effect, or another doubt; inactive means no such curve, though single readings can be large; an effect the other way counts as inactive or inconclusive. Unless noted, on the % scale 0 is the no-effect control and ±100 the full control effect.

SMILES	DT40 TDP1 CPT	HT1080 IDH1KD tx	HT1080-NT tox	TDP1 cell noCPT	ELG1 repair inh	IL1B secr inh
COc1ccc(-c2nc3c4ccccc4ccn3c2Cc2ccc(C)cc2)cc1OC	?	?	?	21µM*	nt	-13
CN(Cc1ccccc1)C(=O)CC(c1ccccc1)c1cc(Cl)ccc1O (stereo not given)	23µM*	?	?	21µM*	-23%	-29
COC1=CC(=O)OC(c2cccc(C#N)c2)C1 (stereo not given)	-4%	14%	12%	21%	nt	-19
COCCCN1C(=O)N(c2ccc(F)cc2)C(=O)C1CC(=O)Nc1ccccc1 (stereo not given)	-20%	0%	20%	-18%	1%	3
Cn1c(=O)c2c(nc(NCc3ccccc3)n2CCCc2ccccc2)n(C)c1=O	9.2µM*	-15%	-7%	5.2µM*	?	-1
Cc1ccc(S(=O)(=O)N(C)CC(=O)NNC(=O)CCC(=O)c2ccc(F)cc2)cc1	1%	14%	13%	?	22%	19
CCOC(=O)c1c(C)[nH]c(C)c1S(=O)(=O)NCC(=O)Nc1cccc(C#N)c1	-12%	nt	nt	?	nt	nt
O=C(CSCc1ccc(F)cc1)N1CCN(c2ccccc2)CC1	?	-9%	4%	?	?	-16
CNC(=O)CC1C(=O)N(c2ccc(OC)cc2)C(=S)N1NC(=O)c1cccc(F)c1 (stereo not given)	1%	?	22%	-1%	13%	nt
COc1ccc(-c2oc(=O)c3cc(OC)c(OC)cc3c2C#C[C@]2(O)CC[C@H]3[C@@H]4CCc5cc(OC)ccc5[C@H]4CC[C@@]32C)cc1	?	5%	2%	16µM*	19%	7
CCc1cccc(NC(=O)COC(=O)/C=C/c2cccs2)c1	-6%	1%	1%	-14%	9%	1
CCOCCCNc1nc2c(c(=O)n(C)c(=O)n2C)n1CCCc1ccccc1	16µM*	21%	-5%	21µM*	?	-5
Cc1ccc(SCCNC(=O)c2ccc(C)c(S(=O)(=O)Nc3cccc(C)c3)c2)cc1	?	?	?	-12%	?	-57*
Cc1ccc(NC2CCCN(C(=O)c3ccoc3C)C2)cc1C (stereo not given)	-3%	10%	9%	?	0%	-1
N#CC1=C2Sc3ccccc3N2CCCC1=O	1%	2%	10%	-2%	?	3
COCCCNC(=O)c1ccc(NC(=O)N2CCCCc3ccccc32)cc1	-1%	nt	nt	-3%	nt	nt
CC(=O)Nc1ccc(CNc2nc(NCC3CC3)nc3ccsc23)cc1	18µM*	?	?	?	nt	-105*
CC(SC#N)C(=O)C12CC3CC(CC(C3)C1)C2 (stereo not given)	7.3µM*	16µM*	?	4.6µM*	?	-96*
CCOc1ccccc1NC(=O)C(Cc1ccccc1)NS(=O)(=O)c1ccc(Br)s1 (stereo not given)	23µM*	nt	nt	?	nt	nt
Fc1ccc(CNc2nc(-c3cccnc3)nc3ccccc23)cc1	?	?	-29%	18µM*	?	-69*
CCCCCCCCN1C(=O)[C@H](CC(=O)N2CCOCC2)C[C@@]2(C(=O)OC)CCCCC=C12	18µM*	-3%	-17%	15µM*	nt	0
Cc1cccc(OCCNC(=O)c2cccc(Oc3ccc(C(F)(F)F)cc3[N+](=O)[O-])c2)c1	23µM*	-8%	-4%	29µM*	?	15
CC(C)(C)c1ccc(SC2=C[C@@]3(O)CC[C@@H](O)[C@@](Sc4ccc(C(C)(C)C)cc4)(C2=O)[C@H]3O)cc1	4.6µM*	15µM*	16µM*	3.3µM*	nt	-90*
COc1ccccc1Nc1nc(NCC2CCCO2)c2ccccc2n1 (stereo not given)	23µM*	?	-59%	21µM*	?	nt
S=C(NCCC(c1ccccc1)c1ccccc1)Nc1ccc(Cl)cc1	?	?	?	?	-4%	-92*
SMILES	DT40 TDP1 CPT	HT1080 IDH1KD tx	HT1080-NT tox	TDP1 cell noCPT	ELG1 repair inh	IL1B secr inh
COCCCNc1nc2c(c(=O)n(C)c(=O)n2C)n1Cc1cccc(OC)c1	18µM*	-13%	-20%	10µM*	15µM*	-4
CCOc1cc(/C=N/NC(=O)Cn2nc([N+](=O)[O-])cc2C)cc(Br)c1OCc1ccccc1C	23µM*	?	?	?	?	9
CCN1C(=O)C(CC(=O)Nc2ccc(OC)cc2)N(CCc2ccc(OC)cc2)C1=S (stereo not given)	?	1%	-26%	?	?	-86*
C=CCn1c(=O)[nH]c2cc(C(=O)N3CCN(c4ccc(C(C)=O)cc4)CC3)ccc2c1=O	21µM*	?	-30%	16µM*	18µM*	-7
COc1cc(C(=O)N(C)CCOc2ccc(C)cc2)ccc1OC1CCN(C(C)=O)CC1	6%	1%	7%	-25%	-3%	18
COc1ccccc1NC(=S)NCCC(c1ccccc1)c1ccccc1	?	-7%	-15%	?	-16%	25
CC(=O)N1CCN(c2ccccc2NC(=O)c2cc(Br)ccc2Cl)CC1	-25%	-1%	-5%	?	?	-5
CCc1ccc2[nH]c3nc(SCc4nnc(-c5ccc(C)cc5)o4)nnc3c2c1	?	9%	11%	?	-2%	26
COc1ccc(OCCn2c(=N)n(CCO)c3ccccc32)cc1	-18%	-10%	-5%	?	14%	-16
Cc1ccc(C(=O)OCC(=O)c2c[nH]c3ccccc23)cc1S(=O)(=O)N1CCOCC1	?	-13%	-7%	?	?	13
Cc1cc(C(=O)N2CCCC(Nc3ccccc3)C2)c2ccc(F)cc2n1 (stereo not given)	13%	15%	2%	-2%	2%	20
COc1cc2nc(CN3CCN(S(=O)(=O)c4ccccc4C(F)(F)F)CC3)[nH]c(=O)c2cc1OC	?	-12%	-9%	?	?	-5
O=C(Nc1ccc(F)cc1)C1CCCN(c2ncnc3c2nc2n3CCCCC2)C1 (stereo not given)	13µM*	nt	nt	12µM*	nt	nt
Cc1ccc2nc3c(cc(C#N)c(=O)n3-c3nnc(SCc4ccccc4Cl)s3)c(=O)n2c1	-10%	nt	nt	-7%	nt	nt
CCc1cc(C(=O)N2CCCc3ccccc32)sc1C	?	10%	6%	-22%	nt	12
COc1ccc(-c2oc3ncn(CCN4CCOCC4)c(=N)c3c2-c2ccc(OC)cc2)cc1	16µM*	?	?	13µM*	21µM*	-53*
Cc1ccc2cc(CN(CC3CCCO3)C(=S)NCc3ccco3)c(=O)[nH]c2c1 (stereo not given)	-2%	-12%	-2%	-14%	?	?
Cc1ccc(CNC(=O)CSc2nnc(CNC(=O)c3ccccc3)o2)cc1	-1%	0%	0%	1%	3%	-73*
